CCHF vOTU inh-1: CCHFV vOTU protease inhibition | Pep-AMC fluorescence | inhibition, % at 11.5 µM | 370,000 compounds, 0.55% hits | AID 651958; further: 0% = vehicle wells with enzyme and 100% = no enzyme wells
Mtb bLac sens: beta-lactam sensitization of Mtb H37Rv; AID 434955; inhibition, % at 25 µM; 330,000 compounds, 0.27% hits; M. tuberculosis H37Rv growth with meropenem, percent inhibition; call rule not given here;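 further: growth measured after seven days incubation then overnight dye step; 0% = bacteria only wells and 100% = bacteria with antibiotic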
BJeLR viability: kills HRASV12-expressing BJeLR cells. BJeLR (HRASV12) viability, CellTiter-Glo ATP luminescence, 48 h. inhibition, % (test concentration not listed). 300,000 compounds, 0.17% hits. AID 1554; in the data active means inhibition above about 50%
RecA splice inh: inhibitors of M. tuberculosis RecA intein splicing; P9WHJ3; cell-free RecA intein splicing, fluorescence; inhibition, % (no concentration beside the values); 290,000 compounds, 0.75% hits; AID 2221; in the data active means inhibition above about 30%;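 further: 0% = vehicle wells and 100% = reference inhibitor control wells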
Mtb BioA inh: BioA (M. tuberculosis) enzyme inhibition. 360,000 compounds, 0.096% hits. inhibition, % at 9.99 µM. purified M. tuberculosis BioA enzyme, plate reader; in the data active means inhibition above about 40%
Yp Topo-I inh: inhibitors of Yersinia pestis topoisomerase I. activity, % at 10 µM. AID 504884. Y. pestis Topo-I cleavage product accumulation, plate reader. 360,000 compounds, 0.064% hits; in the data active means activity above about 50%, passing the limit was not always enough
CCHF vOTU inh-2: CCHFV vOTU protease inhibition, confirmation | shares compounds with CCHF vOTU inh-1 | Recombinant CCHFV vOTU, Pep-AMC fluorescence | inhibition, % at 11.5 µM | 1,900 compounds, 17% hits | AID 686976
* hit, by the source's call; x = no result given. A selection: hits, their analogues and other compounds. The true share with any hit is near 1.1%. Unless noted, no stated cut-off is given here; in the data, active means inhibition above about 30%; inactive means the rest.

SMILES | CCHF vOTU inh-1 | Mtb bLac sens | BJeLR viability | RecA splice inh | Mtb BioA inh | Yp Topo-I inh | CCHF vOTU inh-2
COc1ccc(NC(=O)COc2ccccc2C)cc1S(=O)(=O)N1CCCCC1 | -8 | -3 | 3 | 5 | -1 | 35 | x
Cc1ccc(C)c(-n2c3nc(=O)[nH]c(=O)c-3cc3cc([N+](=O)[O-])ccc32)c1 | 79* | -4 | x | x | 2 | 8 | 4
CCN(C(=S)NC(=O)c1ccco1)c1cccc2ccccc12 | 46* | 52 | x | x | 1 | 0 | -44
CCC(=O)N[C@@H]1C=C[C@H](CC(=O)NCCN2CCCCC2)O[C@@H]1CO | x | x | x | x | -1 | x | x
C=CCc1ccc(OCCCNCc2ccccc2)c(OC)c1 | 31* | 4 | 0 | 2 | -3 | 2 | -5
C[C@@H]1CCCCO[C@H](CN(C)C(=O)Nc2ccc(C(F)(F)F)cc2)[C@@H](C)CN([C@H](C)CO)C(=O)c2cc(NC(=O)c3ccncc3)ccc2O1 | 32* | x | x | x | -2 | 17 | -1
CC1(Cc2ccccc2OC(F)(F)F)C(=O)Nc2ccc(-c3ccsc3)cc21 (stereo unspecified) | 35* | x | x | x | -2 | 14 | -10
CCCCC(=Nc1ccc(N)cc1)C1=C(O)C(C(=O)OC)C(C)(C)CC1=O (stereo unspecified) | 92* | 42 | 7 | -5 | -2 | 6 | 8
Cc1ccccc1S(=O)(=O)N1CCCCN2[C@H](CO)[C@@H](c3ccc(-c4cncnc4)cc3)[C@@H]2C1 | x | x | x | x | 2 | x | x
Cc1ccc(S(=O)(=O)Nc2ccc3c(c2)C(=O)N([C@@H](C)CO)C[C@@H](C)[C@@H](CN(C)C(=O)Nc2cccc4ccccc24)OCCCC[C@@H](C)O3)cc1 | x | x | x | x | -3 | x | x
C[C@H](CO)N1C[C@H](C)[C@H](CN(C)C(=O)Nc2ccc3c(c2)OCO3)OCCCC[C@H](C)Oc2ccc(NS(=O)(=O)c3ccccc3)cc2C1=O | x | x | x | x | 1 | x | x
O=C(C[C@H]1CC[C@H]2[C@@H](COC[C@@H](O)CN2C(=O)c2ccccc2)O1)N1CCOCC1 | x | x | x | x | -1 | x | x
O=C(Nc1ccc(C(=O)O)cc1)/C(=C\C=C\c1ccccc1)NC(=O)c1cccc(Br)c1 | 30* | 0 | 5 | 14 | x | 1 | 22
CC(C)OC(=O)CSc1nc2cccnc2n1-c1ccc(F)cc1 | 31* | 2 | 2 | x | 1 | -7 | -9
O=C(O)Cn1cc(/C=N/NC(=O)c2cc3cc(Br)ccc3o2)c2ccccc21 | 31* | 84 | 5 | -2 | x | 11 | -1
CN1C(=O)c2cc(NC(=O)c3cccc(C(F)(F)F)c3)ccc2OC[C@@H]2O[C@H](CC(=O)O)CC[C@@H]21 | x | x | x | x | 1 | x | x
COc1ccc(NC(=O)N[C@H]2CC[C@H](CC(=O)NCc3ccccn3)O[C@H]2CO)cc1 | x | x | x | x | 2 | x | x
CC(C)C(N)c1csc(Nc2ccc(C(=O)c3ccccc3)cc2)n1 (stereo unspecified) | 37* | x | x | x | 5 | 7 | -12
O=C(C[C@H]1CC[C@H]2[C@@H](COC[C@H](O)CN2S(=O)(=O)c2ccc(F)cc2)O1)NCC1CCCCC1 | x | x | x | x | 1 | x | x
O=C(COC(=O)c1ccc([N+](=O)[O-])s1)Nc1ccc(F)cc1 | 82* | 68 | x | x | 1 | -3 | 72*
CC(C)(C)OC(=O)N(Cc1ccccc1)Cc1cccc(OCc2cccc(NC(=O)C3CC3)c2)c1 | 32* | x | x | x | -1 | 46 | -11
C[C@H]1CN([C@@H](C)CO)C(=O)c2cc(-c3ccc(F)cc3)cnc2O[C@@H]1CN(C)C(=O)c1ccc(F)cc1 | x | x | x | x | 0 | x | x
N#C[C@@H]1[C@@H](c2ccc(C3=CCCCC3)cc2)[C@@H](CO)N1C(=O)NC1CCCCC1 | x | x | x | x | -2 | x | x
O=S(=O)(Nc1c(S(=O)(=O)c2ccccc2)c2nc3ccccc3nc2n1C1CCCCC1)c1ccccc1 | 94* | -2 | 9 | -21 | 1 | 28 | 64*
O=C(/C=C/c1cccs1)Nc1cccc(NC(=O)/C=C/c2cccs2)n1 | 5 | 96 | -14 | 8 | 1 | 0 | x
Cc1ccc(S(=O)(=O)NCC[C@H]2CC[C@@H](NC(=O)c3cccc(F)c3)[C@H](CO)O2)cc1 | x | x | x | x | 10 | x | x
O=c1[nH]n2c(=O)c3c([nH]c2c1N=Nc1cccc(Cl)c1)CCC3 | 23 | 58 | -2 | 8 | 6 | -1 | x
CCCCCCCCNS(=O)(=O)CCNCc1ccc(OC)cc1 | 32* | x | x | x | 1 | 44 | 6
O=C(Nc1cccc(Cl)c1)Nc1cnccn1 | -12 | -14 | -13 | 0 | -1 | 5 | x
O=c1[nH]c(/C=C\c2cccnc2)c([N+](=O)[O-])c(=O)[nH]1 | 15 | -2 | 8 | 2 | x | 2 | x

Assay outcomes (PubChem BioAssay)
